# NPC1 promoter act: activators of NPC1 promoter; Huh7 NPC1 promoter luciferase reporter, 24 h; Potency, µM (top dose mostly 9.22 µM), for inactives: at the top dose activation, actives largely listed as activators; 2.4% of 320,000 active; AID 485313; further: % of control where 0% means no effect; nearly all actives have a fitted effect of over 60% in size
#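 Luminescence read-out of NPC1 promoter-driven luciferase in stably transfected Huh7 cells; compounds delivered in DMSO and left 24 h at 37C, 5% CO2, qHTS titration format.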
# p53 reactivation: restores transcriptional activity of mutant p53. H1299 p53-A138V BP100-luciferase reporter, luminescence, 24 h. Potency, µM (highest dose often 92.2 µM), inactives show at the highest dose activity change, positive = activation, actives largely listed as activators. 0.063% of 320,000 active; further: % of control where 0% means no effect; nearly all actives have a fitted effect of over 45% in size
#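 H1299 (p53-null), stable ts p53-A138V + BP100-Luc; 1000 cells/well, Opti-MEM/10% FBS; cpd 4 pt, 1:5; 24 h, 37 deg C, 5% CO2; detection reagent 10 min RT; luminescence.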
# Rab9 promoter act: activators of Rab9 promoter | Huh7 Rab9 promoter-luciferase reporter, luminescence, 24 h | Potency, µM (titrated, usually from 9.22 µM), for the others: top-dose activation, negative = inhibition, usual class: activators | 2.8% of 320,000 active | AID 485297; further: % of control where 0% means no effect; nearly all actives have a fitted effect of over 60% in size
#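 Luminescence from Amplite-detected luciferase (10 minutes, ambient) reports Rab9 promoter activation. Before that, stable Rab9-luciferase Huh7 cells (1500/well, reduced-serum OP-MEM I plus 10% FBS) were exposed to compound for 24 hours at 37C.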
# FLuc counter: inhibits or activates purified firefly luciferase, miR-21 counter-screen. P08659. purified FLuc, Km substrates, luminescence inhibition. 6.9% of 360,000 active. Potency, µM (top dose mostly 57.5 µM), inactives show at the highest dose activity change, negative = inhibition, actives largely listed as inhibitors;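 further: plate controls were vehicle for no effect and reference inhibitor for full effect; nearly all actives have a fitted effect of over 55% in size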
# Target sequence (P08659 whole entry, looked up): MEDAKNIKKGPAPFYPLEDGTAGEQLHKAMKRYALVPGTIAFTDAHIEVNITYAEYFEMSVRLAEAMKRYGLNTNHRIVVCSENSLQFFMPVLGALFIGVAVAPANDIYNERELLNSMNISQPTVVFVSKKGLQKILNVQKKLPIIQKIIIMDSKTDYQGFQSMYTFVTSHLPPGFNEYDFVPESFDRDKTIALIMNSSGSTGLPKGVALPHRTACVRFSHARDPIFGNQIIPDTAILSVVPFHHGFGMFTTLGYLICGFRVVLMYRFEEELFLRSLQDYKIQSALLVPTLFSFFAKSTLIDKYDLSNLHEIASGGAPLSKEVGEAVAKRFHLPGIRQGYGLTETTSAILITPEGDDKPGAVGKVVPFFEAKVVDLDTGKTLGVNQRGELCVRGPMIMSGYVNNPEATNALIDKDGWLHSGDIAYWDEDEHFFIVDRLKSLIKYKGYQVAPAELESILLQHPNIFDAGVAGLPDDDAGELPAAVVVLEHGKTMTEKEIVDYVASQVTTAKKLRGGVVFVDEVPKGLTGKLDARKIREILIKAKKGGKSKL
#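 Biochemical qHTS of compounds, final roughly 60 µM downward over six points, against 10 nM purified firefly luciferase using Km concentrations of substrates (10 uM D-luciferin, 10 uM ATP) in Tris acetate pH 7.5 buffer; luminescence output.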
# SMN2 splice up: increases expression of the SMN2 splice variant; HEK293 SMN2-luciferase splicing reporter, luminescence, 30-36 h; Potency, µM (titrated, usually from 46.1 µM), without a hit: top-dose activity change, positive = activation, most hits filed as activators; 2.8% of 210,000 active; further: % of control where 0% means no effect; nearly all actives have a fitted effect of over 55% in size
#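 HEK293 cells carry an SMN2 […]–luciferase reporter in which exon 7 inclusion puts luciferase in frame. Cells were plated 10-12 h before compound addition, then incubated 30-36 h at 37C. ONE-Glo luminescence was read; sodium butyrate at 4.5 mM final served as control.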
# ELG1 genotox: inducers of genotoxicity in HEK293T ELG1-luciferase cells. 1.3% of 330,000 active. Potency, µM (titrated, usually from 46 µM), for inactives: at the highest dose activity change, positive = activation, actives largely listed as activators. HEK293T ELG1-luciferase reporter, luminescence, 16 h. AID 504466; further: % of control where 0% means no effect; nearly all actives have a fitted effect of over 60% in size
#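 HEK293T cells expressing luciferase-tagged ELG1 were treated with compound or DMSO for 16 hr at 37°C. Luciferase activity was then read after 30 min with ONE-Glo at room temperature; rising signal flags genetic stress.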
# * = called active by the depositor; u = inconclusive; x = no result given; [ ] = another dose, or the depositor's remark. Rows were chosen to be rich in hits. Some 7.3% of all compounds tested hit in one or more screens of this group. The call rests on the fitted dose curve; in most records, active means well fitted curve in the direction sought with a large enough effect; inconclusive means small, poorly fitted or top-dose-only effect, or another doubt; inactive means no such curve, though single readings can be large; an effect the other way counts as inactive or inconclusive. Potency means the concentration at half of the fitted maximal effect.
SMILES,NPC1 promoter act,p53 reactivation,Rab9 promoter act,FLuc counter,SMN2 splice up,ELG1 genotox
Cc1c(OCc2nn[nH]n2)ccc2c3c(c(=O)oc12)CCCC3,-4.2%,-0.2%,-9.6%,21.3µM*,6.4%,-2.6%
Cc1nn(-c2ccccc2)c2c1C(c1ccco1)C(C#N)=C(N)O2 (stereo unspecified),-0.2%,u,7.3%,13.5µM*,1.2%,1.2%
CC(C)C[C@H](NC(=O)OC(C)(C)C)C(=O)N[C@@H](CO)[C@H](O)[C@@H]1C[C@@H]1C(=O)N1CCCC1,1.8%,x,-4.6%,-0.7%,x,4.7%
COc1cccc(NC(=O)Nc2cccs2)c1,19.0%,u,u,23.9µM*,u,1.9%
COc1cccc(N2CCN(c3ncc4c(n3)CCN(Cc3ccc(Br)cc3)C4)CC2)c1,x,x,x,5.0%,x,x
O=C(Nc1ccc(Cl)c(Cl)c1)N(Cc1c[nH]c2ccccc12)C1CCCCC1,x,x,x,-6.2%,3.5%,x
CSc1ccc(/C=N/NC(=O)c2ccc(O)cc2)cc1,u,u,2.51µM*,4.78µM*,u,u
O=C(Cc1ccc(Br)cc1)N1CCCCCC1,u,u,18.6%,u,10µM*,20.6µM*
CCN(C(=O)c1cc2c(Cl)nc3ccc(C)cc3c2s1)c1cc(OC)ccc1OC,x,x,x,1.4%,-21.9%,x
CCCCn1c(N)c(N(CC(C)C)C(=O)CSc2n[nH]c(-c3ccc(C)cc3)n2)c(=O)[nH]c1=O,1.0%,2.8%,0.4%,10.7µM*,x,4.3%
Cc1ccc(NC(=O)C2COc3ccccc3O2)cc1C (stereo unspecified),2.51µM*,u,u,19µM*,x,u
O=C(NC1CCCCC1)c1cc(-c2ccc(O)cc2)on1,2.51µM*,u,3.16µM*,u,x,u
CCOc1ccc(-c2nc(Cn3c(=O)cc(C)c4c(C)nn(-c5ccc(C)cc5)c43)c(C)o2)cc1,x,x,x,0.3%,x,x
Cc1ccc(C)c(NC(=O)CS(=O)(=O)c2cn(C)c3ccccc23)c1,-8.6%,-7.5%,1.9%,-1.1%,-11.3%,-1.1%
CCc1cc(=O)[nH]c(-n2[nH]c(-c3ccccc3)cc2=O)n1,-0.7%,3.7%,2.5%,u,4.2%,0.5%
CC(C)Oc1ccc(C(=O)Nc2ccc(Cl)c(S(=O)(=O)Nc3ccc(Cl)cc3)c2)cc1,-1.5%,10.2%,0.7%,15.1µM*,-70.0%,-9.8%
Cc1cc(C(=O)CSc2nc3ccccc3[nH]2)c(C)n1CC1CCCO1 (stereo unspecified),u,-5.5%,u,0.536µM*,-53.4%,-10.4%
CC(C)=NNc1nc2sc3c(c2c(=O)[nH]1)CC(C)(C)OC3,0.7%,4.7%,-4.4%,15.1µM*,-0.3%,0.1%
CC1CCCCN1Cc1c(O)ccc2c(=O)c(-c3ccccc3Cl)c(C(F)(F)F)oc12 (stereo unspecified),x,x,x,-3.3%,-12.9%,x
Cc1ccc(N2C(=O)Nc3cc(Cl)c(Cl)cc3N2O)cc1Cl,-1.3%,-6.4%,0.1%,16.9µM*,-18.9%,0.9%
CCC(Oc1ccccc1)C(=O)Nc1ccc(O)c(-c2nc3cc(C)ccc3o2)c1 (stereo unspecified),x,x,x,15.1µM*,x,x
O=c1c2c(nc3cc(-c4ccccc4Cl)[nH]n13)CCS2,u,11.8%,3.55µM*,8.49µM*,15.8µM*,u
Cc1cccc(N=Nc2c(C)[nH]n(C(N)=S)c2=O)c1C,u,4.1%,3.98µM*,12µM*,u,u
Cc1cc(C)n(CCN(C)Cc2nc(Cc3ccccc3F)no2)n1,u,-4.6%,u,4.78µM*,x,u
CCn1c(SCC(=O)O)nnc1-c1cc2c(C)nn(-c3ccccc3)c2s1,1.8%,0.2%,0.2%,9.53µM*,-5.7%,1.3%
SMILES,NPC1 promoter act,p53 reactivation,Rab9 promoter act,FLuc counter,SMN2 splice up,ELG1 genotox
CCOC(=O)c1ccc(N2C(=O)c3n[nH]c(-c4ccco4)c3C2c2cccc(O)c2)cc1 (stereo unspecified),x,x,x,-16.6%,-28.2%,x
COc1ccc2c(c1)O[C@H](c1ccc3c(c1)OCO3)[C@@H](OC(=O)NCc1ccc3c(c1)OCO3)C2=O,x,x,x,x,-8.6%,x
O=C(NC1CCCCC1)c1ccc(CSc2nc3cccnc3n2Cc2cccc(F)c2)cc1,x,x,x,-4.4%,x,x
CN(C)c1ccc(NC(=O)/C=C/c2ccccc2Cl)cc1,u,u,2.51µM*,1.2µM*,20µM*,u
COc1ccc(CCNC(=O)c2cc(Nc3cc(C)cc(C)c3)nc3ccccc23)cc1OC,x,x,x,6.01µM*,0.8%,x
CCc1ccc(OCC(=O)Nc2ccc3c(c2)OCCO3)cc1,2.9%,16.6%,0.4%,19µM*,x,14.9%
CCOCCCNC(=O)Cn1ncc2c([nH]c3ccc(C)cc32)c1=O,x,x,x,3.9%,x,x
CCOc1ccc(-c2cc3c(=O)n(CC(=O)NCc4ccc(F)cc4)ccn3n2)cc1,x,x,x,-3.4%,x,x
CC(=O)N1CCN(CC(=O)Nc2c(Cl)cc(Cl)cc2Cl)CC1,-0.9%,0.4%,0.9%,0.2%,18.7%,-3.7%
COc1cc(OC)cc(-c2c(-c3cccs3)c3cc(-c4ccc(C(N)=O)cc4)ccc3n2C)c1,x,-2.1%,x,x,x,u
CCOc1ccc(C(=O)Nc2nnn(CC)n2)cc1,3.98µM*,u,3.98µM*,12µM*,x,10.3µM*
Cc1nc2cc(Nc3ccncc3)ccc2s1,-2.8%,-2.6%,-9.1%,-11.3%,7.1%,-2.8%
CCOc1ccc(Nc2ccc([N+](=O)[O-])c3nonc23)cc1,u,x,4.47µM*,12µM*,x,20.2%
O=C(Nc1cccc(F)c1)N1CCC2(CC1)CCN(C(=O)c1cc(C(F)(F)F)cc(C(F)(F)F)c1)CC2,x,x,x,x,-6.6%,x
O=C(COC(=O)c1ccccc1)NC12CC3CC(CC(C3)C1)C2,-1.7%,3.4%,0.3%,6.75µM*,x,-1.2%
Cc1c(C(C)(C)O)[nH]c2ccc(C(F)(F)F)cc12,-0.6%,x,8.4%,-14.9%,x,1.0%
Cc1ccc2oc(C(=O)Nc3cc(C)on3)c(C)c2c1,3.16µM*,52.4%,2.51µM*,0.757µM*,x,u
C=C1C=C(C(F)F)n2ncc(C(=O)NCc3ccccc3Cl)c2N1,x,x,x,-1.1%,x,x
Cc1ccc(-c2nnc(Nc3ccc(C(=O)N(C)C)cc3)c3ccccc23)cc1S(=O)(=O)NC(C)(C)CO,5.4%,-2.1%,15.4%,21.3µM*,x,2.5%
Cc1ccc(C(=O)ONc2ccc(N=O)cc2)cc1,0.8%,u,-1.1%,0.0301µM*,-7.7%,-2.6%
CCOc1ccccc1CNC(=O)c1cc2oc3ccccc3c2n1CC,1.2%,0.5%,-0.6%,-8.3%,u,-1.3%
O=C(CN1C(=O)COc2ccc(S(=O)(=O)N3CCCC3)cc21)N1CCN(c2ccccc2)CC1,x,x,x,-6.0%,x,x

# Screening data: PubChem BioAssay, National Center for Advancing Translational Sciences (NCATS)
